Values joined by “and” are separate entries in the source; they are usually repeats but may differ in a detail not shown here. Equal values may be shown once. Records with an inconclusive call do not appear. Where a structure was tested more than once in an assay, its records may differ in their call. Active and inactive are the calls of the source. Unless noted, the call rests on the fitted dose curve; in most records, active means well fitted curve in the direction sought with a large enough effect in the repeat runs; inconclusive means weak or mixed curves; inactive means no such curve, though single readings can be large; an effect the other way counts as inactive or inconclusive.
Columns and labels:
[1] = A CellTox Green Cytotoxicity Assay to monitor cytotoxicity in HepG2 cells - 8 hour (AID 1224890); further: nearly all actives have a fitted effect of over 45% in size
Summary of the method: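 HepG2, 600 cells/well premixed w/ CellTox Green; 5 h settle, 37 C/5% CO2; pintool cpd add (DMSO); 37 C, 40 h; fluorescence read at 0, 8, 16, 24, 32, 40 h.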

[2] = qHTS assay to identify small molecule antagonists of the estrogen receptor alpha (ER-alpha) signaling pathway using the BG1 cell line in the presence of 0.1 nM 17-beta-estradiol - cell viability counter screen (AID 1259241); further: nearly all actives have a fitted effect of over 40% in size
Summary of the method: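 Cytotoxicity counter-screen: live-cell protease activity measured by fluorescence (30 min reagent step) in the same wells. Cells were VM7Luc4E2 with endogenous ER-alpha and ERE-driven luciferase, treated 22 hr at 37C alongside 0.1 nM 17beta-estradiol final.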

[3] = qHTS assay to identify small molecule antagonists of the androgen receptor (AR) signaling pathway using the MDA cell line in the presence of 0.5 nM R1881 - cell viability counter screen (AID 1259242); further: nearly all actives have a fitted effect of over 45% in size
Summary of the method: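 Live-cell protease fluorescence, CellTiter-Fluor, 30 min at 37C. Cells: MDA-kb2, 3,000/well, preincubated 5 hr. Compounds plus 0.5 nM R1881 final, 16 hr, 37C, 0% CO2.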

[4] = biological target: Estrogen receptor (Homo sapiens) (UniProt P03372); assay: qHTS assay to identify small molecule antagonists of the estrogen receptor alpha (ER-alpha) signaling pathway using the BG1 cell line in the presence of 0.1 nM 17-beta-estradiol (AID 1259244); further: nearly all actives have a fitted effect of over 50% in size; further: potency means the concentration at half of the fitted maximal effect
Summary of the method: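 Luminescence after ONE-Glo (30 min, room temperature) measured ERE-luciferase activity in VM7Luc4E2 cells treated 22 h with compound and 0.1 nM final 17beta-estradiol as stimulator.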

[5] = qHTS assay to identify small molecule phospholipidosis (PLD) inducers (AID 1259344; active means well fitted curve in the direction sought with a large enough effect; an effect the other way counts as inactive or inconclusive)
Summary of the method: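 Accumulated phospholipid, stained red by LipidTOX during 24 h compound treatment of HepG2 cells at 37 C, is quantified from images as pit number and intensity, normalised per cell using Hoechst-stained nuclei.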

[6] = qHTS assay to identify small molecule HDAC inhibitors (AID 1259364);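 further: wild-type HCT-116 cells with endogenous class I/II HDAC activity; top concentration of the series differs between compounds; nearly all actives have a fitted effect of over 45% in size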
Summary of the method: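 HCT-116 (wild type), 1,500 cells/well, overnight; compound 2 hr 37C 5% CO2; HDAC-Glo I/II reagent 30 min RT; luminescence readout.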

[7] = qHTS assay to identify small molecule HDAC inhibitors - cell viability counter screen (AID 1259365); further: series mostly up to about 92 µM; nearly all actives have a fitted effect of over 50% in size
Summary of the method: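 CellTiter-Glo luminescence (30 min, room temperature) reported viability after a 2 h compound exposure at 37 C. Cells: wild-type HCT-116, 1,500 per well, seeded the night before.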

[8] = qHTS assay to identify small molecule agonists of the sonic hedgehog signaling (Shh) pathway - cell viability counter screen (AID 1259366); further: nearly all actives have a fitted effect of over 50% in size
Summary of the method: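 Cytotoxicity counter screen: CellTiter-Fluor reagent added after 23 h compound exposure, then 1 h at 37C and fluorescence read. Cells were 3T3 Gli1-Luc, seeded 2,000 per well and dosed 4 h post-plating.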

[9] = qHTS assay to identify small molecule antagonists of the sonic hedgehog signaling (Shh) pathway - cell viability counter screen (AID 1259367); further: nearly all actives have a fitted effect of over 55% in size
Summary of the method: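 CellTiter-Fluor signal in conditioned medium-stimulated 3T3 Gli1-Luc cells, 23 hr compound exposure, 37C.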

[10] = qHTS assay to identify small molecule agonists of the sonic hedgehog signaling (Shh) pathway (AID 1259368; calls by dose curve;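 further: NIH/3T3-derived 3T3Gli1-Luc cells carrying a stable Gli1-driven firefly luciferase reporter; series mostly up to about 92 µM; nearly all actives have a fitted effect of over 15% in size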)
Summary of the method: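 Read-out: firefly luciferase luminescence from a Gli1 response element reporter stably integrated in NIH/3T3-derived 3T3Gli1-Luc cells, measured 30 min at room temperature after reagent addition. Compound exposure lasted 24 hr at 37 C, 5% CO2.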

[11] = qHTS assay to identify small molecule antagonists of the sonic hedgehog signaling (Shh) pathway (AID 1259369; calls by dose curve; further: nearly all actives have a fitted effect of over 45% in size; further: potency means the concentration at half of the fitted maximal effect)
Summary of the method: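 Luminescence readout: firefly Luc under Gli1 response element in 3T3Gli1-Luc cells (NIH/3T3 clone). Antagonist mode, stimulation by conditioned medium; compound exposure 24hr at 37 C, 5% CO2.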

[12] = biological target: Estrogen receptor beta (Homo sapiens) (UniProt Q92731); assay: qHTS assay to identify small molecule agonists of the estrogen receptor beta (ER-beta) signaling pathway (AID 1259377; active means well fitted activation curve with a large enough effect in the signal ratio in the repeat runs, not every such curve was filed as active; the % refers to the signal ratio)
Summary of the method: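 Ratiometric beta-lactamase FRET read-out came after 2 h substrate loading at room temperature. It followed 16 h compound treatment at 37C of GripTite HEK293T cells carrying a UAS-bla reporter, plated in 2% charcoal-stripped FBS medium.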

[13] = biological target: Estrogen receptor beta (Homo sapiens) (UniProt Q92731); assay: qHTS assay to identify small molecule antagonists of the estrogen receptor beta (ER-beta) signaling pathway (AID 1259378; active means well fitted inhibition curve with a large enough effect in the signal ratio in the repeat runs, not every such curve was filed as active; the % refers to the signal ratio)
Summary of the method: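 Antagonist mode: compounds added to beta-lactamase reporter HEK293T ER-beta-UAS cells stimulated with E2 (1nM final), 16 hr at 37C. LiveBLAzer B/G FRET substrate, 2 hours room temperature, fluorescence read-out.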

[14] = qHTS assay to identify small molecule agonists of the androgen receptor (AR) signaling pathway in the presence of an antagonist - cell viability counter screen (AID 1259379);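 further: MDA-kb2 human breast cancer cells carrying an MMTV luciferase reporter; series mostly up to about 92 µM; nearly all actives have a fitted effect of over 25% in size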
Summary of the method: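 Viability counter screen: CellTiter-Fluor fluorescence, measured in the same wells as the luciferase read-out. MDA-kb2 cells, 3,000/well, with nilutamide at 3.0uM final and compounds at 15 concentrations, 16 hr at 37C, 0% CO2.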

[15] = qHTS assay to identify small molecule agonists of the estrogen receptor beta (ER-beta) signaling pathway - cell viability counter screen (AID 1259380); further: nearly all actives have a fitted effect of over 30% in size; further: potency means the concentration at half of the fitted maximal effect
Summary of the method: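 Luminescence read-out (CellTiter-Glo, 30 min, room temp) taken in the same wells as the beta-lactamase reporter assay; ER-beta-UAS-bla HEK293T cells exposed to DMSO-dissolved compounds for 16 hr at 37C in 2% charcoal-stripped FBS medium.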

[16] = qHTS assay to identify small molecule antagonists of the estrogen receptor beta (ER-beta) signaling pathway - cell viability counter screen (AID 1259382);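 further: HEK293T cells carrying ER-beta-UAS-bla reporter stimulated with estradiol; series mostly up to about 92 µM; nearly all actives have a fitted effect of over 55% in size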
Summary of the method: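 Luminescent ATP read-out (CellTiter-Glo, 30 min, RT) taken in the same wells as the bla reporter assay. HEK293T ER-beta-UAS-bla cells in 2% charcoal-stripped FBS were exposed to compounds with 1nM E2 for 16 hr at 37C.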

[17] = biological target: Estrogen receptor (Homo sapiens) (UniProt P03372); assay: qHTS assay to identify small molecule agonists of the estrogen receptor alpha (ER-alpha) signaling pathway in the presence of an antagonist (AID 1259383; calls by dose curve; further: top concentration of the series differs between compounds; nearly all actives have a fitted effect of over 15% in size)
Summary of the method: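 Luciferase luminescence (ONE-Glo, 30min at room temperature) measured in VM7Luc4E2 cells after 22hr compound exposure at 15 concentrations, with 10.0nM ICI-182,780 final present; cells express endogenous ER-alpha and carry four EREs upstream of luciferase.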

[18] = qHTS assay to identify small molecule agonists or antagonists of the thyroid stimulating hormone receptor (TSHR) signaling pathway - wild type cell line counter screen (AID 1259384; calls by dose curve)
Summary of the method: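 Counter screen in untransfected Hek293: compounds (15-point titration, triplicate) plus phosphodiesterase inhibitor Ro20-1724 added after 18 h plating; 30 min RT. Intracellular cAMP via competitive d2/cryptate immunoassay, 1 h incubation.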

[19] = biological target: Androgen receptor (Homo sapiens) (UniProt P10275); assay: qHTS assay to identify small molecule antagonists of the androgen receptor (AR) signaling pathway using the MDA cell line in the presence of 0.5 nM R1881 (AID 1259243); further: nearly all actives have a fitted effect of over 50% in size; further: potency means the concentration at half of the fitted maximal effect
Summary of the method: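 MDA-kb2, MMTV-luc (AR/GR elements); 3,000 cells/well; cpd + 0.5 nM R1881 final; 16 hr 37C, 0% CO2; ONE-Glo 30 min RT; luminescence.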

[20] = biological target: Androgen receptor (Homo sapiens) (UniProt P10275); assay: qHTS assay to identify small molecule agonists of the androgen receptor (AR) signaling pathway in the presence of an antagonist (AID 1259381; calls by dose curve; further: nearly all actives have a fitted effect of over 15% in size)
Summary of the method: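 Luciferase read-out (ONE-Glo, 30min room temperature) in MDA-kb2 MMTV-reporter cells; agonist mode run in presence of AR antagonist nilutamide, 3.0uM final. Compounds tested as 15-point series, 16hr exposure at 37C, 0% CO2.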

Measured: Potency

Androgen receptor (Homo sapiens), sequence (P10275 whole entry, looked up): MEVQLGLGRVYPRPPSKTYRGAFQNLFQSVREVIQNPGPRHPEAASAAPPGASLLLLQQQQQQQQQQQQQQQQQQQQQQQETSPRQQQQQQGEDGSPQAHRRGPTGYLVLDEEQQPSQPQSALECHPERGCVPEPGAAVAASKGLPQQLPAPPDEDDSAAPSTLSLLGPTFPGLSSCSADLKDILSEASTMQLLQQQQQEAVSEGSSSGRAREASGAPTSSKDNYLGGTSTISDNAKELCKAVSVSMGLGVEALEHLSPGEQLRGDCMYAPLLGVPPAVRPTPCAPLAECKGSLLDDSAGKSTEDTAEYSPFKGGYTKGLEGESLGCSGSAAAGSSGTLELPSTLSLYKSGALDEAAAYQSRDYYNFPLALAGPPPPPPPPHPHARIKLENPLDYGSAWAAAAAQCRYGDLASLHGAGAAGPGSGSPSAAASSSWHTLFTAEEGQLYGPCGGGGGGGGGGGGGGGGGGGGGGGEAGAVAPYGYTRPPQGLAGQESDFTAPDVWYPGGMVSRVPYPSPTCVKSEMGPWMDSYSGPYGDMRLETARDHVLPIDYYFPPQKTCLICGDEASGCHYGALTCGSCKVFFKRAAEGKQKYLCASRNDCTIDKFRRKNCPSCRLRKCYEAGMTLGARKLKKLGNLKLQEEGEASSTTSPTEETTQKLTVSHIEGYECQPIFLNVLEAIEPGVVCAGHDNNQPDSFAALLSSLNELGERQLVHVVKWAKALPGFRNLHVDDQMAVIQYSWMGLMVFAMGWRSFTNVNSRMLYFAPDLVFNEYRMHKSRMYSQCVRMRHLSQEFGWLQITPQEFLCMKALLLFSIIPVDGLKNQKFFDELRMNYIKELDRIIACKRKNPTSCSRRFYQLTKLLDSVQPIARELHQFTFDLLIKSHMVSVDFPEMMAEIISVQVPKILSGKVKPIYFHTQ
Estrogen receptor beta (Homo sapiens), sequence (Q92731 whole entry, looked up): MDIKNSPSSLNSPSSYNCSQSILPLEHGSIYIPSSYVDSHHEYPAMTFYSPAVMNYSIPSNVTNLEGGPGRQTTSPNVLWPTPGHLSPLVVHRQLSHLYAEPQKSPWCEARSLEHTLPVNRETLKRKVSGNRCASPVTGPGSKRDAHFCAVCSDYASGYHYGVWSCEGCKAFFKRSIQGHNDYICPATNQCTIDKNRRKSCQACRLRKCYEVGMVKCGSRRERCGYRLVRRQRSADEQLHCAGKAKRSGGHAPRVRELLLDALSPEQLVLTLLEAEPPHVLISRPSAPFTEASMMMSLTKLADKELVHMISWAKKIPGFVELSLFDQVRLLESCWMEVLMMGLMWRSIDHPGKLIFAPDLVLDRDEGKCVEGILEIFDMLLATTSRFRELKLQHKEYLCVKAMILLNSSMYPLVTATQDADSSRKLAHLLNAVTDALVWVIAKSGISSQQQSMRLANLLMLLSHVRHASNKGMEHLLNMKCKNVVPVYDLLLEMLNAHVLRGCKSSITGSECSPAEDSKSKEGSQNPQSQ
Estrogen receptor (Homo sapiens), sequence (P03372 whole entry, looked up): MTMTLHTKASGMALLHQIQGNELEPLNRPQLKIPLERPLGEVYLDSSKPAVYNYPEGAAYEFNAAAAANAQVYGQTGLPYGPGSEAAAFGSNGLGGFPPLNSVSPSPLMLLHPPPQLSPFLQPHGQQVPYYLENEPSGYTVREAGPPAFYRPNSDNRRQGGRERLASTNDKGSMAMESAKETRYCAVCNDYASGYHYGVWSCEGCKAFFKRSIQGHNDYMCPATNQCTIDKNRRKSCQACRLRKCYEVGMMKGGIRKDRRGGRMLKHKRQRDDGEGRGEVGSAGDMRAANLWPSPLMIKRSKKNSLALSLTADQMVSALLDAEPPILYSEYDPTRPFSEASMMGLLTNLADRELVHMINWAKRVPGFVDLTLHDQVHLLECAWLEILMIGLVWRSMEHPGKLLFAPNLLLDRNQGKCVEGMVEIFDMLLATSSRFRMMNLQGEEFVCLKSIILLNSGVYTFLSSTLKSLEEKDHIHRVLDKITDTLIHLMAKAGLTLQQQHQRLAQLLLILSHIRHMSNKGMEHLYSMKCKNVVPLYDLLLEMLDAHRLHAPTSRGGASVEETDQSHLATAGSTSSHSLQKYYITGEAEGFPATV

CCCCC(CC)COC(=O)c1ccc(N(C)C)cc1 (centres undefined)
not listed: [19] | [20]
inactive: all other assays above

CCCc1c(OCCCCc2nn[nH]n2)ccc(C(C)=O)c1O
active: [15] 68.6 µM
not listed: [12] | [13] | [19] | [20]
inactive: all other assays above

C#C[C@]1(O)CC[C@H]2[C@@H]3CCc4cc(OC)ccc4[C@H]3CC[C@@]21C
active: [15] 21.7 µM
not listed: [12] | [13] | [16] | [17] | [19] | [20]
inactive: all other assays above

CC(C)OC(=O)C(C)(C)Oc1ccc(C(=O)c2ccc(Cl)cc2)cc1
61.1 µM (active) and inactive: [4]
27.3 µM (active) and inactive: [11]
active: [19] 43.3 µM and 29.8 µM
not listed: [7] | [13] | [17]
inactive: all other assays above

Cc1ccc(C)c(O)c1C
not listed: [5] | [12] | [13]
inactive: all other assays above

Cc1[nH]c(=O)c(C#N)cc1-c1ccncc1
not listed: [19] | [20]
inactive: all other assays above

C=C(C)C(=O)OCCOC(=O)C(=C)C
not listed: [5]
inactive: all other assays above

Source: PubChem BioAssay (Tox21)
